Experimental data taken from PubChem BioAssay AID624330 (Southern Research Specialized Biocontainment Screening …, 2012).
Out of some 340,000 compounds screened, about 2,100 (0.62%) were called active.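 The calls were made as follows: active = first-screen hits whose inhibition reached a set limit at any dose in the follow-up dose series; inconclusive = inhibition above the set first-screen limit but never retested; inactive = the rest.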 Not all results are given here. Potency and affinity values are given separately.

Biological target: Rac GTPase-activating protein 1 (Homo sapiens) (UniProt Q9H0H5)
Sequence (Q9H0H5 whole entry, looked up): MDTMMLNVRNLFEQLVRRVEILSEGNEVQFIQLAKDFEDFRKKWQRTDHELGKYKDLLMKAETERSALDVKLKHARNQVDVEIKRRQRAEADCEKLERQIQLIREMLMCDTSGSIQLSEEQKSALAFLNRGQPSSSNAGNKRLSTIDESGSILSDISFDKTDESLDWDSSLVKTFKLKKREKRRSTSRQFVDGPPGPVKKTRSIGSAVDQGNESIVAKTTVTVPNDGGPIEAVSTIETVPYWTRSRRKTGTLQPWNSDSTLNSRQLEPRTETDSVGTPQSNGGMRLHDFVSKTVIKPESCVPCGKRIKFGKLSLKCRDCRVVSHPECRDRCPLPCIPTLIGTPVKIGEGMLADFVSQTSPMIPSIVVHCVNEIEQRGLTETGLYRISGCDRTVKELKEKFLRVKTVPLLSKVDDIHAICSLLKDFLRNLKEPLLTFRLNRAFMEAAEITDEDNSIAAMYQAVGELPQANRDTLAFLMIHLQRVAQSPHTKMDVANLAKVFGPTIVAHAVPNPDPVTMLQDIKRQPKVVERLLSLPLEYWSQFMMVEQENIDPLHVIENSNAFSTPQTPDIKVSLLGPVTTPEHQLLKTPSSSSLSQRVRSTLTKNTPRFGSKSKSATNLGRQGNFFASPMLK
Experiment: MgcRacGAP GTPase-activating activity inhibitors, confirmation, biochemical, ADP Hunter fluorescence, primary and confirmatory (AID 624330);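 also: fluorescence reports GDP produced by GAP-driven GTP hydrolysis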
Settings: MgcRacGAP-stimulated Rac1 GTP hydrolysis, at 30 µM, stronger effect = higher value, GST-tagged Rac1 F28L mutant substrate

inhibition, inactive:
COc1ccc(N=Cc2cc(Cl)ccc2O)cc1Cl 15.8%
Oc1ccc(Cl)cc1C=Nc1ccc(Br)cc1 7.16%
c1ccc(C2=Nn3c(nnc3-c3ccco3)SC2)cc1 18%
Fc1ccc(C2=Nn3c(nnc3-c3ccco3)SC2)cc1 1.81%
CN(CC(=O)NCc1ccncc1)S(=O)(=O)c1cc(Cl)ccc1Cl 1.23%
COc1ccc(NC(=O)c2c[nH]c(=O)n(-c3ccc(C)c(C)c3)c2=O)cc1OC -10.4%
CC1=NN(c2ccccc2)C(=O)C1(C)C 12.1%
CC1=NN(c2ccccc2)C(=O)C1c1ccccc1 (stereo unspecified) 26.3%
COc1ccc(CNC(=O)CSc2nnc3c(n2)[nH]c2ccccc23)cc1 3.19%
COc1ncnc2c1ncn2CCCNCc1ccccc1 20.3%
CSc1ncnc2c1ncn2CCCNCCCc1ccccc1 17.5%
Cc1ccc(NCCCn2cnc3c(OCc4ccccc4)ncnc32)cc1C 26.1%
CSc1ncnc2c1ncn2CCCNCc1ccccc1 17.1%
CCOCCCNC(=O)c1cc(Cl)c(NC(=O)C2=C(C)OCCS2)cc1OC 9.37%
OCC[C@H]1C[C@@H](O)[C@H](O)[C@]2(CCc3ccccc3CO2)O1 -0.41%
CN1CCN(c2cc(N3CCN(C(=O)c4ccco4)CC3)c3c4c(onc24)-c2ccccc2C3=O)CC1 14.2%
CCN1CCN(c2cc(N3CCN(C(=O)c4ccco4)CC3)c3c4c(onc24)-c2ccccc2C3=O)CC1 25.5%
Cc1nc(NC(=O)CCCC(=O)Nc2nc(C)c(C)s2)sc1C 3.32%
CCc1cc(=O)oc2c(C)c(OC(C)C(=O)NCC3CCC(C(=O)O)CC3)ccc12 (stereo unspecified) 0.46%
CCN(C(=O)Cn1cc(C(=O)C(=O)N2CCOCC2)c2ccccc21)c1ccccc1 7.38%
C=C(CC)C(=O)c1ccc(OCC(=O)O)c(Cl)c1Cl 4.69%
O=C(O)COc1ccc2nsnc2c1Cl 6.84%
CN1CCN(C(=O)CN(CCc2ccccc2)S(C)(=O)=O)CC1 1%
CS(=O)(=O)Nc1cccc(C2=NN(C(=O)c3cccc([N+](=O)[O-])c3)C(c3cccs3)C2)c1 (stereo unspecified) 7.25%
CC1(C)CC(CC(=O)Nc2ccccn2)C(=O)O1 (stereo unspecified) 3.54%
Cc1ccc(Oc2ncccc2/C=N/O)cc1 5.93%
Cc1cc(Cl)ccc1OC(C)C(=O)OCC(=O)Nc1ccc2[nH]c(=O)[nH]c2c1 (stereo unspecified) 1.09%
CCN1C(=O)/C(=C\N(C)C)NC1=S 12%
COc1ccc(N2C(=O)/C(=C/c3cccs3)NC2=S)cc1 9.24%
COc1ccc(N2C(=O)/C(=C/c3cccnc3)NC2=S)cc1 3.24%
CN(C)/C=C1\NC(=S)N(c2ccc(Cl)cc2)C1=O 17.9%
Cc1cccc(C)c1NC(=O)C1CCN(S(C)(=O)=O)CC1 -16.2%
O=C(O)c1cc(O)c2c(c1)C(=O)c1cccc(O)c1C2=O 28.8%
O=C1C=C(O)c2cccc(O)c2C1=O 0.71%
CNC(=O)c1sc(=S)n(-c2ccc(OC)cc2)c1N 3.75%
Cc1cccc(-c2ncc(S(=O)(=O)C(C)(C)C)c(N)n2)c1 -7.62%
CC(=O)Nc1ccc(N(C(=O)CNC(=O)c2ccco2)C(C(=O)NCc2ccco2)c2ccccc2F)cc1 (stereo unspecified) 4.97%
Cc1cccc(C(=O)NC(C)c2ccc(-n3ccnc3)cc2)c1C (stereo unspecified) 5%
COc1ccc([N+](=O)[O-])cc1NC(=O)C(C)NNC(=O)c1cccc([N+](=O)[O-])c1 (stereo unspecified) 4.39%
CN(C)C=Nc1ccc2nn(-c3ccccc3)nc2c1 6.6%
CN(C)C=Nc1ccc(Cl)c(Cl)c1 2.39%
Cc1c(C(c2cc(O)ccc2O)c2c(C)n(C)n(-c3ccccc3)c2=O)c(=O)n(-c2ccccc2)n1C -9.5%
CCCN(C(=O)c1cccs1)c1c(N)n(Cc2ccccc2)c(=O)[nH]c1=O 4.88%
CSc1ncccc1C(=O)Nc1cc(C)ccn1 11.2%
COc1ccc(CC(=O)NCC2CCCN(Cc3ccc(F)c(OC)c3)C2)cc1 (stereo unspecified) -1.16%
CC1=C(C(=O)N2CCOCC2)CC(CC(=O)NC2CCCC2)C(=O)N1Cc1ccc(F)cc1 (stereo unspecified) 14.4%
COc1ccc(NC(=O)NNC(=O)COc2ccc3ccccc3c2)cc1 5.22%
COc1ccc2cc(OCC(=O)NNC(=O)Nc3ccc(OC)c(OC)c3)ccc2c1 17.7%
COc1ccc(NC(=O)NNC(=O)COc2ccc3cc(Br)ccc3c2)cc1 9.2%
COc1cccc(NC(=O)NNC(=O)COc2ccc3ccccc3c2)c1 2.17%
COc1ccc(C(=O)N2CCNC(=O)C2CC(=O)Nc2cccc(Cl)c2Cl)cc1 (stereo unspecified) -0.3%
O=Cc1cn(-c2ccccc2)nc1-c1cccc([N+](=O)[O-])c1 6.3%
COc1ccc(C2NN=C(c3ccc(C)cc3)S2)cc1OC (stereo unspecified) -0.47%
COc1ccc(C2NN=C(c3ccc(C)cc3)S2)cc1 (stereo unspecified) 7.81%
COc1ccc(NC(=O)CC2C(=O)NCCN2C(=O)c2ccccc2)cc1 (stereo unspecified) 6.95%
Nc1nc(-c2ccccc2)cn1/N=C/c1ccccc1 3.51%
CC(=O)N(C(C)=O)c1nc(-c2ccccc2)cn1/N=C/c1ccccc1 7.71%
Cc1ccc(S(=O)(=O)CCC(=O)Nc2nc(-c3cccnc3)cs2)cc1 -10.2%
CCCc1nn2c(=O)cc(CSCC(=O)Nc3ccc(OC)cc3)nc2s1 1.76%
Cc1nnc(N2C(=O)C(O)=C(C(=O)c3ccco3)C2c2cccc3ccccc23)s1 (stereo unspecified) 7.61%
CC(C)(O[C@@H]1O[C@H](CO)[C@@H](O)[C@H](O)[C@H]1O)[C@H]1Cc2cc3ccc(=O)oc3cc2O1 3.49%
